Assay results reported in the supplement of paper PMC11150407.
Counter-ions that a name gives are not always drawn. Screen size: about 2,100 compounds; about 180 (8.6%) showed an effect of 50% or more. The entries come from a sample that favours strong results as a whole.

system: MOLM1 and UCSD/AML1 (averaged); assay: cell viability relative to DMSO control (POC); higher = less growth inhibition; details: 1 µM; 72 h
Method: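 Primary viability screen in the 3q26 EVI1-high AML cell lines MOLM1 and UCSD/AML1 (1.5e3 cells/well, 384-well), compounds at 1 uM for 72 h. ATP CellTiter-Glo read-out given as percent of viable cells over DMSO control (POC), averaged over duplicates. DMSO was the negative control and 5 uM etoposide the positive control. This mapping covers the MicroSource Spectrum and Selleck anticancer libraries (drug names).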

Row | Structure (SMILES) | cell viability
1 | OCC(O)C(O)C(O)C(O)C(O)CO (centres undefined) | 102%
2 | COc1ccc2c(c1)OCC(Cc1ccc(OC)c(OC)c1)C2=O (centres undefined) | 112%
3 | COc1ccc2c(c1)OC/C(=C/c1ccc(OC)c(OC)c1)C2=O | 108%
4 | COc1ccc2c(c1)OC/C(=C\c1ccc(OC)c(O)c1)C2=O | 18.3%
5 | COC(=O)[C@@H]1OC(=O)C2OC23[C@@]1(C)CCC1[C@]2(C)C(C[C@H](O)[C@]13C)C(C)(C)[C@H](OC(C)=O)C[C@@H]2OC(C)=O (stereo partly drawn) [7beta-HYDROXY-7-DESACETOXYKHIVORINIC ACID, METHYL ESTER] | 111%
6 | COC(=O)C[C@H]1C(C)(C)C2(O)OC34CC2C(=O)[C@]1(C)C3CC[C@]1(C)C4=CC(=O)O[C@H]1c1ccoc1 (stereo partly drawn) [8beta-HYDROXYCARAPIN, 3,8-HEMIACETAL] | 89%
7 | CC(C)CC(NC(=O)OCC1c2ccccc2-c2ccccc21)C(=O)O (stereo in doubt) | 105%
8 | COc1cccc2c1C(=O)c1c(O)c3c(c(O)c1C2=O)C[C@@](O)(C(C)=O)C[C@@H]3O[C@H]1C[C@H](N)[C@H](O)[C@H](C)O1 [Daunorubicin HCl (Daunomycin HCl)] | 1.38%
9 | COc1cccc2c1C(=O)c1c(O)c3c(c(O)c1C2=O)C[C@@](O)(C(=O)CO)C[C@@H]3O[C@H]1C[C@H](N)[C@@H](O)[C@H](C)O1 | 5.86%
10 | COc1cccc2c1C(=O)c1c(O)c3c(c(O)c1C2=O)C[C@@](O)(C(=O)CO)C[C@@H]3O[C@H]1C[C@H](N)[C@@H](O)[C@H](C)O1 [Epirubicin Hydrochloride] | 1.66%
11 | COc1cccc2c1C(=O)c1c(O)c3c(c(O)c1C2=O)C[C@@](O)(C(=O)CO)C[C@@H]3O[C@H]1C[C@H](N)[C@H](O)[C@H](C)O1 | 1.67%
12 | COc1cccc2c1C(=O)c1c(O)c3c(c(O)c1C2=O)C[C@@](O)(C(C)=O)C[C@@H]3O[C@H]1C[C@H](N)[C@H](O)[C@H](C)O1 | 1.85%
13 | CC(=O)[C@]1(O)Cc2c(O)c3c(c(O)c2[C@@H](O[C@H]2C[C@H](N)[C@H](O)[C@H](C)O2)C1)C(=O)c1ccccc1C3=O [Idarubicin HCl] | 1.49%
14 | COc1cccc2c1C(=O)c1c(O)c3c(c(O)c1C2=O)C[C@@](O)(C(=O)CO)C[C@@H]3O[C@H]1C[C@H](N)[C@H](O)[C@H](C)O1 [Doxorubicin (Adriamycin)] | 1.61%
15 | CCCCCCCCCCCC[C@@H](C(=O)O)[C@H](C)C(=O)O | 96%
16 | Cc1cc(O)cc(=O)o1 | 112%
17 | O=C1C=C(O)C(=O)c2ccccc21 | 92.9%
18 | CC(=O)OCC(=O)[C@@]1(O)CC[C@H]2[C@@H]3C[C@H](C)C4=CC(=O)C=C[C@]4(C)[C@H]3[C@@H](O)C[C@@]21C [6alpha-METHYLPREDNISOLONE ACETATE] | 65%
19 | CC(=O)O[C@]1(C)CC[C@@]23C[C@H]1C(C)(C)[C@@H]2CC[C@H]3C | 107%
20 | C[C@H]1CC[C@@H](C(C)(C)O)CC2=C1CC[C@@H]2C | 94.4%

Row | Structure (SMILES) | cell viability
21 | Oc1ccc2c(c1)OC[C@]1(O)Cc3cc(O)c(O)cc3[C@H]21 | 105%
22 | COc1cc2ccc(=O)oc2cc1O | 94.7%
23 | CC1/C(=N/O)C[C@@H]2C[C@H]1C2(C)C (some centres undefined) | 102%
24 | C[n+]1ccccc1C=NO | 99.8%
25 | COc1ccc(C2CC(=O)c3ccc(OC)cc3O2)cc1 (centres undefined) | 109%
26 | N#Cc1c(O)c2c(-c3ccc(-c4ccccc4O)cc3)csc2[nH]c1=O | 97.3%
27 | COC(=O)[C@H]1[C@H]2C[C@H]3c4[nH]c5cc(OC)ccc5c4CCN3C[C@H]2C[C@@H](OC(=O)c2cc(OC)c(OC)c(OC)c2)[C@@H]1OC | 111%
28 | COC1=C[C@@H](C)[C@@H]2C[C@H]3OC(=O)C[C@H]4C(C)=C(OC)C(=O)[C@H]([C@@]2(C)C1=O)[C@@]34C | 93.7%
29 | CC(C)CC(=O)Nc1n[nH]c2c1CN(C(=O)C1CCN(C)CC1)C2(C)C | 49.4%
30 | O=c1[nH]cnc2nc[nH]c12 | 102%
31 | CC1(C)CC[C@]2(C)CC[C@]3(C)C(=CC[C@@H]4[C@@]5(C)CC[C@H](O)C(C)(C)[C@@H]5CC[C@]43C)[C@@H]2C1 [beta-AMYRIN] | 91.8%
32 | CC1(C)CNc2cc(NC(=O)c3cccnc3NCc3ccncc3)ccc21 [Motesanib Diphosphate] | 86.1%
33 | CCCCC(CC)CN=C(N)N=C(N)NCCCCCCNC(N)=NC(N)=NCC(CC)CCCC (centres undefined) | 7.07%
34 | O=C(O)[C@]1(O)C[C@@H](O)[C@@H](O)[C@H](O)C1 | 97.5%
35 | C[C@@H]1CN(CC(=O)Nc2ccc3c(c2)Cc2cccc(-c4cc(=O)cc(N5CCOCC5)o4)c2S3)C[C@H](C)O1 | 88.5%
36 | CCCCCC(=O)Cc1cc(O)cc(O)c1C(=O)Oc1cc(CC(=O)CCCCC)c(C(=O)O)c(OC)c1 | 87.8%
37 | COc1c(-c2coc3cc4c(cc3c2=O)CC(O)C(C)(C)O4)ccc2c1C=CC(C)(C)O2 (centres undefined) | 82.2%
38 | COc1ccc(CC(=O)c2ccc(O)cc2O)cc1 | 107%
39 | O.O.O.O.O.O.O.O.O.O.O.O.O.O.O.O.O=S(=O)([O][Al])OC[C@H]1O[C@@](COS(=O)(=O)[O][Al])(O[C@H]2O[C@H](COS(=O)(=O)[O][Al])[C@@H](OS(=O)(=O)[O][Al])[C@H](OS(=O)(=O)[O][Al])[C@H]2OS(=O)(=O)[O][Al])[C@@H](OS(=O)(=O)[O][Al])[C@@H]1OS(=O)(=O)[O][Al] | 101%
